Experimental data as given in PubChem BioAssay AID652067 (The Scripps Research Institute Molecular Screening Center, 2013).
About 5,400 (1.5%) of roughly 370,000 compounds were called active. The entries come from a sample that favours actives as a whole. Unmarked numbers belong to inactive results.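 How the source made its calls: active means activation above the mean of all tested compounds plus 3 SD (cut at about 5.5% in these data); inactive means the rest.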

system: DAF-12 nuclear receptor (Haemonchus contortus); assay: H. contortus DAF-12 nuclear receptor activators, primary screen, cell-based, luminescence, HEK293, lit1-tk-luc reporter (AID 652067); settings: HEK293 hcDAF-12 lit1-tk-luc reporter, at 6.8 µM, stronger effect = higher value, 0% DMSO, 100% Δ7-dafachronic acid;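 further: 100% = response to 3 µM Δ7-dafachronic acid high control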

Compound | activation
Cn1c(=NC(=O)C2CC2)sc2cc(F)cc(F)c21 | 7.5% (active)
CCC(C)[C@@H](C(=O)OC)N(CCc1cn(Cc2ccccc2)nn1)S(=O)(=O)c1ccccc1Br (stereo not given in full) | -2.4%
O=C(Nc1ccccc1)N(Cc1cccnc1)Cc1ccco1 | -0.9%
C=CCn1c(CCNC(=O)c2cccs2)n[nH]c1=S | 1.16%
Cc1cc(-c2ccccc2)n2nc(C)c(-c3ccccc3)c2n1 | -0.96%
O=C(NCCCn1ccnc1)c1cc(Br)c(Br)s1 | -2.07%
COc1cc2cc(CN(CCN3CCCC3)C(=O)Nc3ccccc3Cl)c(=O)[nH]c2cc1OC | -0.2%
COc1ccc2c(c1)CN1CN(CCc3ccccc3)S(=O)(=O)CC21 (stereo not given) | -2.08%
Nc1[nH]c(C(=O)c2ccc(Br)cc2)c(-c2ccc3c(c2)OCO3)c1C(=O)NCCc1c[nH]c2ccccc12 | 0.26%
Cc1ccc(-n2c(SCC(=O)Nc3cccc4ccccc34)nnc2-c2ccco2)cc1 | -2.24%
C=CCN(Cc1ccc2c(c1)OCO2)C(C#CC1CC1)C(C)(C)C (stereo not given) | -0.69%
N#CCC[C@H]1CC[C@]2(CCCN(Cc3ccc(Cl)cc3)C2)O1 | -0.47%
O=C(NN=Cc1ccco1)C(=O)Nc1ccc(Cl)c([N+](=O)[O-])c1 | -1.72%
COc1cccc(-n2nc(C(=O)N3CCN(Cc4ccccc4)CC3)c3ccccc3c2=O)c1 | -2.27%
CCC(=O)c1c(CC)c2n3c1=CC[C@H]3CC(Br)C=2 (stereo not given in full) | -2.16%
CNc1ccc([N+](=O)[O-])cc1C(=O)O | -0.16%
COc1cccc(Cn2cc(COC(=O)Nc3ccc(F)cc3)nn2)c1 | -2.13%
CC(=O)OC12CCCN(C1)/C(=C/c1ccncc1)C2 (stereo not given) | -0.38%
COC(=O)[C@]1(C#N)CC(=O)N(CC2CCCCC2)[C@@H]1c1ccccc1 | 0.64%
COC(=O)C1=NN(c2ccccc2)C2C(=O)N(c3ccccc3OC)C(=O)C12 (stereo not given) | 9.57% (active)
CN(Cc1ccc(C(F)(F)F)cc1)C(=O)[C@H]1O[C@@H](n2cnc3c(N)ncnc32)[C@H](O)[C@@H]1O | -3.28%
COc1ccc(OC)c(NC(=O)Cn2c(=O)oc3ccccc32)c1 | -1.37%
O=C(CSc1nc2ccccc2s1)NN=Cc1ccc(O)cc1O | -0.04%

Compound | activation
Fc1ccc2cnc(-c3ccccc3)cc2c1 | 6.9% (active)
Cc1cc(O)c(Sc2ccccc2)c(=O)o1 | 0.75%
CN(C(=O)COc1ncnc2c1cnn2-c1ccccc1)C1CCCCC1 | -0.54%
CC(=O)c1ccc(S(=O)(=O)NCC2CCN(C(=O)C(=O)c3cccs3)CC2)cc1 | -1.54%
O=C(Nc1ccc([N+](=O)[O-])cc1)OCCc1ccccn1 | 1.17%
N#Cc1ccc(N2Cc3ccccc3/C2=N/C(=O)Nc2ccc(Cl)cc2)cc1 | -0.08%
c1ccc(C2=Nc3cccc4cccc(c34)N2)cc1 | 6.59% (active)
COc1ccc(C(=O)NCCSc2ccccc2C)cc1 | 5.88% (active)
COc1ccc2nc3n(c(=O)c2c1)-c1ccc(Cl)cc1C(=O)NC3Cc1ccccc1 (stereo not given) | -2.8%
O=C(Cn1c(-c2cncs2)nc2ccccc21)NC1CCCC1 | -0.67%
CCCN1C(=O)c2[nH]nc(-c3ccccc3)c2C1c1ccccc1 (stereo not given) | -1.32%
COc1cccc(/C=C(/CC(=O)Nc2ccc(N3CCOCC3)cc2)c2nc3ccccc3s2)c1 | 6.15% (active)
O=C(c1cc(C2CCCCN2S(=O)(=O)c2ccccc2)on1)N1CCOCC1 (stereo not given) | -0.3%
CCOC(=O)N1CCN(C(=O)C[C@H]2C[C@@]3(C(=O)OC)C(=C[C@H](C(C)(C)C)O[C@@H]3C)N(Cc3ccc(Cl)cc3Cl)C2=O)CC1 | -1.96%
Cc1cnc(NC(=O)c2ccc(Cl)nc2)s1 | 7.6% (active)
O=C(CN1C(=O)NC2(CCc3ccccc32)C1=O)NC1CCCCC1 (stereo not given) | 2.74%
C[C@H](C(=O)N(C)c1ccccc1)[C@@H](O)c1ccc2ccccc2c1 | 0.57%
NS(=O)(=O)c1ccccc1NC(=O)c1c(O)c2ccccc2[nH]c1=O | 15.2% (active)
O=S(=O)(c1cccs1)N1CCCc2nc(-c3ccc(Br)cc3)ccc21 | -0.17%
COc1ccc(NC(=O)N(C)C[C@@H]2OCCCC[C@@H](C)Oc3ccc(NC(=O)NC4CCCCC4)cc3C(=O)N([C@H](C)CO)C[C@@H]2C)cc1 | -0.68%
O=C(NC1CCCC1)C1CSCCS(=O)(=O)N1Cc1ccccc1 (stereo not given) | -0.49%
Cc1cc(C)cc(NC(=O)N2CCC(N(C)CCC(C)C)CC2)c1 | -0.86%
COC(=O)Cc1nnn2c1[C@H](C)[C@H](c1ccccc1[N+](=O)[O-])OCC2 | -0.26%

Compound | activation
Cc1nn(C(=O)c2ccoc2C)c(N)c1-c1ccccc1 | 12.4% (active)
CC(CCc1ccccc1)NCC(O)c1cccc([N+](=O)[O-])c1 (stereo not given) | -0.61%
c1ccc2sc(NN=C3CCCC3)nc2c1 | 9.02% (active)
Cn1c(=NC(=O)c2ccco2)sc2cccc(F)c21 | 10.7% (active)
O=C(CSc1nc2ccccc2n1Cc1ccccc1)NNC(=S)Nc1ccccc1 | -1.89%
CNc1nc(Nc2ccc(C)c(Cl)c2)nc(N)c1[N+](=O)[O-] | 10.8% (active)
CCOC(=O)[C@]12CCCC=C1N(Cc1ccc(OC)cc1)C(=O)[C@@H]2CC(=O)NCc1cccs1 | -0.39%
COC(=O)[C@]12C[C@H](CC(=O)NCc3cccc(C(F)(F)F)c3)C(=O)N(Cc3ccc4c(c3)OCO4)C1=C[C@H](COCc1ccccc1)O[C@@H]2C | 0.41%
COC(=O)C1CN(Cc2cn(Cc3ccc(F)cc3)nn2)CCS(=O)(=O)N1Cc1ccc(Cl)cc1 (stereo not given) | -3.19%
COc1ccc(-c2cc(C(=O)NC(C(=O)O)C(C)C)c(C)o2)cc1OC (stereo not given) | 1.96%
COc1ccc(N2CCN(C(=O)CNC(=O)c3ccc(C(C)(C)C)cc3)CC2)cc1 | -2.42%
Cc1ccc(SCCSc2ncccn2)cc1 | 7.62% (active)
Cc1cccc(-n2nc3c(c2NC(=O)c2cc4ccccc4o2)CS(=O)(=O)C3)c1 | 1.51%
CC(CNC(=O)c1ccc(Br)o1)NC(=O)c1ccc(Br)o1 (stereo not given) | -0.92%
NC(=O)c1ccccc1N=Cc1ccc2ccccc2c1 | 10.7% (active)
COC(=O)C(C(=O)OC)c1ccccc1NS(=O)(=O)c1cccc2ccccc12 | -1.63%
O=C(Oc1ccc(-c2nc(-c3ccccn3)no2)cc1)c1ccccc1 | 0.86%
Cc1c[nH]c2cccc(-c3ccc(Cl)cc3)c12 | 2.81%
COc1cc(NC(=O)COC(=O)CSc2ccc3ccccc3c2)c(C)cc1[N+](=O)[O-] | 2.93%
O=C(Nc1ccc(N2CCOCC2)c(Cl)c1)c1ccc(S(=O)(=O)N2CCOCC2)cc1 | -2.07%
CCOc1ccccc1Nc1nnc(SCC(=O)Nc2cc(C)on2)s1 | -3.24%
Cc1ccc(C)c(N2CCN(C(=O)CCc3nc(-c4cccc(C(F)(F)F)c4)no3)CC2)c1 | 6.2% (active)
CCCCOCCCNC(=O)C[C@H]1C[C@@]2(C(=O)OC)C(=C[C@H](COCc3ccccc3)O[C@@H]2C)N(Cc2cccc3ccccc23)C1=O | -1.88%

Compound | activation
COc1ccc(CN(CCN2CCOCC2)C(=O)c2ccc(C)cc2)cc1OC | -0.48%
COCCNC(=S)N(C)[C@H]1C[C@H]2c3[nH]c4ccccc4c3CCN2C[C@H]1[C@H](C)O | 1.74%
Cc1[nH]nc2c1C(c1ccc(Br)cc1)NC2=O (stereo not given) | 1.05%
CCn1c(=O)n2n(c1=O)[C@@]1(C=C3CCCC[C@H]32)N=C(NC(=O)c2ccccc2)N(Cc2ccccc2)[C@H]1Cc1ccccc1 | -1.71%
COc1ccc(-c2nnn(Cc3nc(N)nc(N4CCCCC4)n3)n2)cc1 | -2.9%
O=C(CSC(=S)N1CCOCC1)c1ccccc1 | 6.9% (active)
NC(=S)N/N=C/c1coc2cc(Cl)ccc2c1=O | 5.81% (active)
CCOc1ccc(C(O)Cn2c(=N)n(CCN3CCCCC3)c3ccccc32)cc1 (stereo not given) | -0.25%
CCc1cc2c(=O)c(-c3ccon3)c(N)oc2cc1OC | 7.31% (active)
COc1cc(NC(=O)CN(C)S(=O)(=O)c2ccc3nc(C)sc3c2)cc(OC)c1 | -1.14%
COc1ccc(N2CCN(CCNS(=O)(=O)c3ccc(C(C)(C)C)cc3)CC2)cc1 | -4.56%
COCCCNc1nc2ccccc2nc1NS(=O)(=O)c1ccc(F)cc1 | 4.77%
Cc1ccccc1C(=O)OC1OC(=O)C(Cl)=C1Nc1ccccc1 (stereo not given) | -2.44%
COc1ccc2nc(SCc3ccccc3)nc(C)c2c1 | 7.19% (active)
CC(C)C[C@H](NC(=O)CC1CCCC1)C(=O)N1CCC[C@H]1C(=O)NCc1ccccc1 | -1.97%
CCCOc1ccc(Oc2c(Cl)cnn(Cc3cccc4ccccc34)c2=O)cc1 | 0.08%
COc1ccc(/C=C2\CC3(OC(C)=O)CCCN2C3)cc1 (stereo not given) | -3.46%
CC(C)CC(=O)NC(=S)NNC(=O)c1cccc([N+](=O)[O-])c1 | 1.89%
Brc1ccc(-c2noc(-c3ccccc3)n2)o1 | 7.04% (active)
O=C(Nc1cc(Cl)cc(Cl)c1)OCCN1CCCC12CCC(c1ccccc1)CC2 (stereo not given) | -0.18%
CCOC(=O)c1c(C2CC2)csc1NC(=O)CSCc1c(C)noc1C | -3.08%
